According to PubChem BioAssay (NCI):
Compounds without any hit were thinned out: in the full panel of roughly 83,000, 20% have a hit.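 Testing used 96-well plates and a 48-hour single-concentration exposure. Example: -40 means 40% of the starting cells died.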 Active and inactive are the calls of the source. Rule for the calls: active = growth percent below 10; inactive = the rest.

tested on: OVCAR-4 ovarian; assay: NCI-60 one-dose screen, 48 h (100 = growth as untreated, 0 = no growth, -100 = all killed); conditions: 10 µM unless noted

SMILES	growth
COc1nc(OC)nc(-c2cc(C(=O)c3ccc(Br)cc3)n3cc(C)cc(C)c23)n1	37.6% (inactive)
CC(=O)OCC(=O)[C@@]1(O)[C@H](C)C[C@H]2[C@@H]3C=C(C)C4=Cc5c(cnn5-c5ccc(F)cc5)C[C@]4(C)[C@H]3[C@@H](O)C[C@@]21C	38.8% (inactive)
Brc1c(-c2ccncc2)nc2n1CCS2	109% (inactive)
CC(=O)/C(=C\c1c(-c2ccccc2)[nH]c2ccccc12)S(=O)(=O)c1ccccc1	17.7% (inactive)
COc1ccc(/C=N/c2cc(C(C)(C)C)nn2-c2ccccc2)cc1	109% (inactive)
CCC1(CC)C(OC)NC(Br)=C(C#N)C1(C#N)C(N)=O (centres undefined)	110% (inactive)
COc1ccc(CN2C(=O)/C(=C\C(=O)c3ccc(OCCN4CCCC4)cc3)c3ccccc32)cc1	60.4% (inactive)
COc1ccc(/C=C2\SC(=O)N(Cc3cc(=O)oc4ccc(OC)cc34)C2=O)cc1	63.6% (inactive)
c1cc(C2CCCCC2)ccc1OCCCCCCN1CCNCC1	41.6% (inactive)
COc1cc(/C=C/C(=O)/C=C(/C=C/c2ccc(OC(C)=O)c(OC)c2)OB(F)F)ccc1OC(C)=O	69.6% (inactive)
Cc1c([C@H](C(Cl)Cl)[C@H](O)[C@H]2C[C@H](C)C(=O)O2)ccc2c1C(=O)[C@H]1[C@H]2C[C@@H](Br)[C@@]23O[C@@H](CO[C@H]2O)CC13C (some centres undefined)	38.6% (inactive)
O=C1/C(=N\c2cc(=O)[nH]n2S(=O)(=O)c2ccccc2)Nc2ccccc21	98.4% (inactive)
N=C(N)c1ccc(-c2ccc(-c3ccc(Cl)cc3)s2)s1	-50.8% (active)
COc1cc([C@@H]2c3cc4c(cc3[C@H](O)[C@H]3COC[C@@H]23)OCO4)cc(OC)c1OC	85.8% (inactive)
O=Nc1c(-c2c(O)[nH]c3cc(Br)ccc23)[nH]c2ccccc12	7.53% (active)
CC(C)(C)C(=O)OCOP(=O)(OCOC(=O)C(C)(C)C)C1CC(O)N(O)C1=O (centres undefined)	74.4% (inactive)
CC1(C)CC(=O)C2=C(C1)Oc1nc(N)c(C#N)c(N)c1C2c1ccc(F)cc1 (centres undefined)	102% (inactive)

SMILES	growth
COc1ccc(CNCCCN2C(=O)c3ccc4c5c(ccc(c35)C2=O)C(=O)N(CCCNCc2ccc(OC)c(OC)c2OC)C4=O)c(OC)c1OC	-97.3% (active)
O=C(Nc1ccccc1)Nc1ccc(Nc2ncnc3sc4c(c23)CCCC4)cc1	107% (inactive)
O=S(=O)(Cc1cccc2c(CS(=O)(=O)c3ccc(Cl)cc3)cccc12)c1ccc(Cl)cc1	100% (inactive)
COc1cc(CNC(=O)CCCC/C=C/C(C)C)ccc1OCc1nnc(Nc2ccccc2F)o1	0.691% (active)
Nc1nc2c(c3ncncc13)C(c1cccc(C(F)(F)F)c1)Cc1ncncc1-2 (centres undefined)	39.8% (inactive)
Cn1cnc2nc[nH]c2c1=S	108% (inactive)
O=C(O)c1ccc(-c2nn(-c3ccc(C(=O)O)cc3)cc2CNc2ccc(Br)cc2)cc1	104% (inactive)
O=C(N/N=C/c1coc2ccccc2c1=O)c1cc2oc(-c3ccccc3)cc2[nH]1	98.7% (inactive)
CCC(C)C1NC(=O)C(CC(C)C)NC(=O)C(C)NC(=O)C(C(C)C)NC(=O)C(CCCCN)NC(=O)C(CC(C)C)NC(=O)C(C(C)C)NC(=O)[C@H](C)NC(=O)C(C(C)CC)NC(=O)C(CCCN=C(N)N)NC(=O)C(CCCCN)NC(=O)C(CCCN=C(N)N)NC(=O)C(CCCCN)NC(=O)C([C@H](C)CC)NC(=O)C(CCCCN)NC1=O (some centres undefined)	18.4% (inactive)
C=CCN(C)C	115% (inactive)
CCC(CCCN1C(=O)c2ccccc2C1=O)Nc1cc(OC)cc2cccnc12 (centres undefined)	39.9% (inactive)
O=c1c(N=Nc2nccs2)c(-c2ccccc2)[nH]n1-c1nc(-c2ccccc2)cs1	39.5% (inactive)
Cc1ccc(C(=O)Nc2ccc(CN3CCN(C)CC3)c(C(F)(F)F)c2)cc1C#Cc1cncc2ncccc12	-87.5% (active)
CCOC(=O)C1C(=O)C(=O)N(C(C)C)C1C(=O)OCC (centres undefined)	106% (inactive)
COc1cc2c(cc1OC)C(Cc1cc(OC)c(OC)cc1[N+](=O)[O-])=NCC2	91.6% (inactive)
COc1ccc2c(c1)/C(=C1/S/C(=N/c3nnc(C)s3)NC1=O)C(=O)N2Cc1ccc(Br)cc1	40.1% (inactive)
CCOP1(=O)CC(C)=C(Cl)C(P(=O)(O)O)C1 (centres undefined)	94.5% (inactive)
